Test [1] is described as follows: Cell Viability - BJ (AID 421).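 Note: cells exposed to compound for 40 hours at 37 °C before readout.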 The following applies: BJ fibroblast viability, qHTS. In a few lines:
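Quantitative HTS: ATP depletion in BJ cells after 40 hr compound exposure in complete culture medium, detected with CellTiter-Glo; AC50 from standard Hill fits.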
(In qHTS, concentration-response curves come from the screen itself.)

Test [2] in a line: Cell Viability - Jurkat (AID 426;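 active = dose-dependent loss of cell ATP signal giving a full or clear fitted curve, ranked by lower potency value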). The note with it: qHTS. In a few lines: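 Jurkat (Clone E6-1) cells, 5000/well in complete medium, exposed to compounds for 40 hr at 37C; intracellular ATP measured by CellTiter-Glo luminescence after 20 min at room temperature. AC50 from Hill fits.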
Test [3] can be described thus: Cell Viability - Hek293 (AID 427;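 active = compounds whose dose-response curve shows a full or clear partial loss of cell viability, called from curve shape rather than a numeric limit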;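 note: cells exposed to compound for 40 hours at 37 °C before reading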). The following applies: qHTS. In a few lines: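 AC50 values derive from Hill-modelled concentration-response of ATP-based luminescence, normalized between DMSO-only and 100 uM tamoxifen controls. Cells were exposed in complete culture medium for 40 hr at 37 °C before detection.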
The nature of test [4]: Cell Viability - HepG2 (AID 433).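 Note: potency for ATP loss meaning cytotoxicity.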 The note with it: qHTS. In a few lines:
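ATP luminescence (CellTiter-Glo) after 40 h compound exposure, 37 °C, HepG2, 1500 cells/well, complete medium. Normalized: DMSO = basal, 100 uM tamoxifen = 100% inhibition. AC50 via standard Hill equation.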

The nature of test [5]: Cell Viability - MRC5 (AID 434).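 Note: potency reflects cytotoxicity seen as loss of intracellular ATP.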 The following applies: MRC5 lung fibroblast viability, qHTS. In outline:
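MRC5 normal human lung fibroblasts, 1500 cells/well, exposed to compound for 40 hr at 37 C. Cellular ATP was read by CellTiter-Glo luminescence; data normalized to DMSO and 100 uM tamoxifen, with AC50 from Hill fits.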

Test [6] in a line: Cell Viability - SK-N-SH (AID 435). The following applies: SK-N-SH neuroblastoma cell viability qHTS. In a few lines: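 CellTiter-Glo ATP luminescence, 20 min RT read; cells pre-plated 5 hr, compound 40 hr at 37 °C, 1500 cells/well, complete medium. Normalized DMSO = 0, 100 uM tamoxifen = 100% inhibition; Hill-fit AC50.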

Results filed as inconclusive are left out. A number with no mark means an inactive call. The source made the active and inactive calls. Unless noted, calls come from the whole dose curve.
Potency is the fitted concentration of half-maximal effect.

Turning to `CC1=CCC2CC1C2(C)C` (stereo unspecified), the Potency in test [1], in test [2], in test [3], in test [4], in test [5] and in test [6] was more than 92 µM each time.
As to `Cc1ccc(S(=O)(=O)O)cc1C`, the Potency in test [1], in test [2], in test [3], in test [4], in test [5] and in test [6] was more than 92 µM each time.
In the case of `CO`, the Potency in test [1], in test [2], in test [3], in test [4], in test [5] and in test [6] was more than 92 µM each time.
Turning to `O=c1n(CC2CO2)c(=O)n(CC2CO2)c(=O)n1CC1CO1` (stereo unspecified), the Potency in test [1] is 30.6 µM (active); in test [2] it was 14.7 µM (active); in test [5], 51.4 µM (active).
Regarding `NC(N)=O`, the Potency in test [1], in test [2], in test [3], in test [4], in test [5] and in test [6] was more than 92 µM in each case.
In the case of `Nc1ncnc2c1ncn2[C@H]1CC[C@@H](CO)O1`, the Potency in test [1], in test [2], in test [3], in test [4], in test [5] and in test [6] was more than 92 µM throughout.
As to `CC[C@H]1OC(=O)[C@H](C)[C@@H](O[C@H]2C[C@@](C)(OC)[C@@H](O)[C@H](C)O2)[C@H](C)[C@@H](O[C@@H]2O[C@H](C)C[C@H](N(C)C)[C@H]2O)[C@](C)(O)C[C@@H](C)CN(C)[C@H](C)[C@@H](O)[C@]1(C)O`, the Potency in test [1], in test [3], in test [4] and in test [5] was more than 92 µM each time.
Regarding `C[C@H](CCC(=O)O)[C@H]1CC[C@H]2[C@@H]3[C@H](O)C[C@@H]4C[C@H](O)CC[C@]4(C)[C@H]3C[C@H](O)[C@]12C`, the Potency in test [1], in test [2], in test [3], in test [4], in test [5] and in test [6] was more than 92 µM in each case.
`COC(=O)c1ccccc1O`: the Potency in test [1], in test [2], in test [3], in test [4], in test [5] and in test [6] was more than 92 µM each time.
On to `C[C@H]1O[C@@H](O[C@H]2[C@@H](O)C[C@H](O[C@H]3[C@@H](O)C[C@H](O[C@H]4CC[C@@]5(C)[C@H](CC[C@@H]6[C@@H]5C[C@@H](O)[C@]5(C)[C@@H](C7=CC(=O)OC7)CC[C@]65O)C4)O[C@@H]3C)O[C@@H]2C)C[C@H](O)[C@@H]1O`, for which the Potency in test [1] was 0.00125 µM (active); in test [2], 0.00438 µM (active); in test [3] it was 0.0128 µM (active); in test [4], 0.0159 µM (active); in test [5] it was more than 92 µM; in test [6], 0.0073 µM (active).
With `CC1=CC(=O)NS(=O)(=O)O1`, the Potency in test [1], in test [2], in test [3], in test [4], in test [5] and in test [6] was more than 92 µM throughout.
